Measured values from the supplement of paper PMC4166925.
± gives the standard deviation of the averaged measurements. In all, about 33,000 sequences were measured (“E-score (dimensionless, -0.5 to 0.5)”: median about -0.049, highest 2% from about 0.37 on). The sample as a whole holds a higher share of the highest values than the screen did.

These sequences were tested on T1, PmTbr T-box DNA-binding domain (GST fusion) (assay: PBM E-score of 8-mer (E-score (dimensionless, -0.5 to 0.5)); Tbr is Tbrain of the sea star Patiria miniata (Pm) or the sea urchin Strongylocentrotus purpuratus (Sp); higher = stronger binding preference). Details: the construct has about 5 more residues each side.
T1 sequence: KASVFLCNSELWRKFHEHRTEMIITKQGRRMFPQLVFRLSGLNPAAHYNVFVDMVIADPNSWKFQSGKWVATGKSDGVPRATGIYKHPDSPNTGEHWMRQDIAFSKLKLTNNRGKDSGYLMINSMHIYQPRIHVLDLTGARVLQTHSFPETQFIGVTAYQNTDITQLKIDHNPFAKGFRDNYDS
Protocol: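 Universal protein-binding microarray (Agilent AMADID 016060, 60-bp probes with a 35-bp variable region) incubated with 200 nM GST-fused Patiria miniata Tbr T-box DNA-binding domain (residues 272-466) in PBS pH 7.5. Scored for every ungapped 8-mer (given with its reverse complement) by the Universal PBM Analysis Suite as E-score (modified Wilcoxon-Mann-Whitney enrichment, range -0.5 to 0.5; >0.45 counts as bound) and Z-score of median probe intensity. Two replicate arrays (datasets 1 and 2).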
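Further: 200 nM protein in PBS on universal arrays averaged over duplicate arrays.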

In order of rising “PBM E-score of 8-mer” value:
1. TAGGCCAA  -0.298 ± 0.065
2. AGACCTTC  -0.269 ± 0.022
3. ACTCTTCT  -0.264 ± 0.02
4. AAAAGCGG  -0.261 ± 0.1
5. AATAGGTC  -0.258 ± 0.012
6. AAACTTCT  -0.236 ± 0.043
7. ACTAGGTA  -0.23 ± 0.039
8. ATGGCGGA  -0.225 ± 0.027
9. AAGGCCGA  -0.191 ± 0.09
10. AGACCTTG  -0.174 ± 0.013
11. TACCTGCA  -0.174 ± 0.0055
12. TCAAGAAA  -0.17 ± 0.11
13. GCCATTAC  -0.169 ± 0.06
14. AGCGTCCT  -0.167 ± 0.046
15. ATTAGGTC  -0.153 ± 0.013
16. CGTCCCAG  -0.151 ± 0.0033
17. AGTAGGTC  -0.148 ± 0.05
18. GAACCTTA  -0.144 ± 0.042
19. ACTAGGTC  -0.143 ± 0.0081
20. CTGACTCC  -0.143 ± 0.047
21. TAAGTGGA  -0.141 ± 0.0053
22. CCTTATGC  -0.139 ± 0.041
23. AAACCTTG  -0.132 ± 0.0072
24. ATTAGGTA  -0.131 ± 0.0089
25. ACCGAATG  -0.119 ± 0.0097
26. GATATACC  -0.114 ± 0.031
27. GGCCTGAC  -0.103 ± 0.02
28. AGAGGTCA  -0.0997 ± 0.006
29. AAATCTAG  -0.091 ± 0.019
30. AGTTACCC  -0.0906 ± 0.018
31. AGCCAGAG  -0.0902 ± 0.046
32. AGCCCCGC  -0.0835 ± 0.072
33. ATTCTCGG  -0.082 ± 0.071
34. AATCTTCA  -0.068 ± 0.038
35. CTGCCCTC  -0.067 ± 0.048
36. GAAAATAA  -0.0661 ± 0.086
37. AATAGGTA  -0.0644 ± 0.018
38. AATCTCTC  -0.0609 ± 0.011
39. AGTAGGTA  -0.0493 ± 0.079
40. ACCATGGC  -0.0471 ± 0.08
41. CTCGAGGC  -0.039 ± 0.098
42. TATAGCAA  -0.0376 ± 0.033
43. AAAAGCTT  -0.0359 ± 0.065
44. CAGTTTAA  -0.0321 ± 0.037
45. AATCTCAT  -0.0261 ± 0.042
46. ACTCTCCG  -0.0258 ± 0.0077
47. CGGCAAAC  -0.0247 ± 0.012
48. AAACCTTA  -0.0234 ± 0.053
49. AACCTGCC  -0.0169 ± 0.035
50. TTAGTAAA  -0.0101 ± 0.081
51. GGGGTTGA  -0.000915 ± 0.043
52. AAACTTCG  0.00852 ± 0.068
53. TCCCAGCA  0.0248 ± 0.11
54. CGATCTAG  0.025 ± 0.0082
55. ATCGCTTC  0.0264 ± 0.017
56. CTTTGTGA  0.028 ± 0.0037
57. CAACCGAG  0.0284 ± 0.0078
58. ACATCACT  0.0297 ± 0.063
59. CACACGGC  0.0461 ± 0.026
60. ATTCTCAG  0.0465 ± 0.077
61. CAAATTCG  0.0471 ± 0.029
62. GAACACTA  0.051 ± 0.077
63. ATTCACCA  0.0566 ± 0.052
64. GCTCTAAC  0.0585 ± 0.0059
65. GACCTGCA  0.0626 ± 0.036
66. CCACTTCC  0.0762 ± 0.022
67. GCCTCACC  0.0769 ± 0.049
68. AAATGTGG  0.0797 ± 0.052
69. ATACCTTA  0.0857 ± 0.093
70. AGGTTCTC  0.0874 ± 0.028
71. CACACAAA  0.0927 ± 0.064
72. GGCGCGCA  0.0945 ± 0.0047
73. AATTACCG  0.0948 ± 0.036
74. AACCTGCG  0.0979 ± 0.006
75. GAACACCA  0.0994 ± 0.0056
76. CAAACTGG  0.102 ± 0.039
77. CAGAAGCG  0.103 ± 0.04
78. ATTCTCAA  0.115 ± 0.051
79. CGAATCAC  0.124 ± 0.029
80. GACGCGAA  0.126 ± 0.066
81. CCACTTCA  0.13 ± 0.034
82. AACACGAG  0.132 ± 0.0066
83. CCACACCG  0.134 ± 0.063
84. ACCTCTTG  0.138 ± 0.027
85. GACCTGCC  0.148 ± 0.0062
86. CCGTTGGC  0.151 ± 0.01
87. CAAGAGTG  0.154 ± 0.047
88. ACGTGAGG  0.159 ± 0.04
89. CAACACGA  0.161 ± 0.015
90. ACTAGTCA  0.164 ± 0.044
91. ACCACGTG  0.169 ± 0.053
92. CCACCTGA  0.172 ± 0.044
93. GAACACCC  0.1762 ± 0.00083
94. CAGTGAGA  0.181 ± 0.028
95. TACTGACA  0.1838 ± 0.00074
96. CTTAGCGA  0.184 ± 0.025
97. TCACTTCA  0.186 ± 0.021
98. AACCTGGC  0.195 ± 0.038
99. CACCCATC  0.201 ± 0.011
100. AAATGTGC  0.206 ± 0.049
101. GTGTGTAA  0.214 ± 0.022
102. ATGTGTGC  0.219 ± 0.016
103. ACACTCCT  0.228 ± 0.019
104. CAACACGC  0.229 ± 0.019
105. CGGTGAGA  0.236 ± 0.0071
106. GAGTCACA  0.237 ± 0.0075
107. ATATGTGA  0.24 ± 0.064
108. AAGTGAGG  0.2407 ± 0.0011
109. TAGTGATA  0.245 ± 0.035
110. CCACCTTA  0.246 ± 0.036
111. ATCGCGAG  0.249 ± 0.0038
112. CCACTTCG  0.254 ± 0.028
113. AAATTCAC  0.263 ± 0.021
114. AAACACCA  0.268 ± 0.0077
115. AAGTGATG  0.28 ± 0.0076
116. AGCGCGAT  0.291 ± 0.0076
117. GGGGGTGA  0.2941 ± 0.0011
118. CTGTGTGA  0.298 ± 0.018
119. CAACACCG  0.3 ± 0.013
120. AGGTGAGC  0.303 ± 0.042
121. GCGTCACA  0.307 ± 0.014
122. CCACCTTC  0.31 ± 0.02
123. AGCGCGAG  0.319 ± 0.011
124. CAACACTA  0.323 ± 0.04
125. ACACACCC  0.327 ± 0.015
126. GTCGCGAA  0.33 ± 0.02
127. GAGTGAGA  0.334 ± 0.017
128. ATCGCGAA  0.335 ± 0.046
129. CACATTTC  0.3486 ± 0.0015
130. ACGTGAGA  0.349 ± 0.0086
131. TCACCTGA  0.353 ± 0.019
132. CGCACGTC  0.354 ± 0.02
133. CACACGTA  0.357 ± 0.0053
134. CACCTGGG  0.361 ± 0.029
135. GCACTTCC  0.365 ± 0.021
136. CACCTGGA  0.366 ± 0.025
137. CTCGCGAA  0.368 ± 0.0047
138. AAGTGATA  0.37 ± 0.025
139. TTCGCGAA  0.3702 ± 0.0034
140. ATTAGGTG  0.374 ± 0.0089
141. CACACGTG  0.376 ± 0.019
142. AACACGTG  0.38 ± 0.016
143. ATCGCGAT  0.38 ± 0.014
144. AATCTCAC  0.382 ± 0.0088
145. ACACTCCG  0.3818 ± 0.0019
146. TAACACTA  0.382 ± 0.0057
147. GCACCTGA  0.391 ± 0.024
148. CAACACCA  0.392 ± 0.015
149. AGCGCGAA  0.392 ± 0.014
150. CCACACCC  0.395 ± 0.028
151. CACCTGCA  0.4 ± 0.0099
152. GGGTGAGA  0.406 ± 0.009
153. CACCTGCC  0.406 ± 0.021
154. AGTAGGTG  0.4125 ± 0.00071
155. GTGTGTGA  0.41536 ± 0.00023
156. GCACCTTA  0.4187 ± 0.0021
157. ACTAGGTG  0.425 ± 0.012
158. ACACTTCG  0.427 ± 0.0093
159. ACACTTCT  0.4266 ± 0.0042
160. CACCTGGC  0.427 ± 0.007
161. AATAGGTG  0.428 ± 0.013
162. ACACTTCC  0.428 ± 0.016
163. AGGTGAGG  0.428 ± 0.013
164. AAGTGAGA  0.429 ± 0.0088
165. CACCTGCG  0.429 ± 0.019
166. AAATGTGT  0.432 ± 0.011
167. ATTCTCAC  0.435 ± 0.017
168. CACACGTC  0.4359 ± 0.0027
169. ACACTTCA  0.441 ± 0.017
170. CAACACCC  0.444 ± 0.015
171. TAACACCA  0.451 ± 0.0075
172. GGCGCGAA  0.4607 ± 0.0017
173. ACACCTTA  0.4762 ± 0.00075
174. ACACCTTC  0.479 ± 0.00068
175. ACACCTTG  0.481 ± 0.0055
176. ATGTGTGA  0.4845 ± 0.00059
177. AGGTGAGA  0.486 ± 0.0024
